Each structure is given as a SMILES string. About 83,000 compounds went through this panel and 20% of them were active in at least one assay; those are over-represented in the sample as a whole.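 Growth was measured after 48 h exposure to one concentration of compound in 96-well plates. Values under 10 count as active.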 Activity calls are given as the source filed them.

The test system of this assay is UO-31 renal. Nature of the assay: NCI-60 one-dose screen, 48 h (100 = growth as untreated, 0 = no growth, -100 = all killed). To be noted: 10 µM unless noted.
On to `Cn1ccnc1C(=O)/C=C/c1ccc(NC(=O)Nc2ccc(Cl)cc2)cc1`, for which the growth is 97.7% (inactive). On to `C#Cc1nc(C2=C(C)/C(=N/OCc3ccccc3)CC2)cs1`, for which the growth was -93.8% (active).

Take `COc1ccc(-n2c(SCC(=O)Nc3ccc(-c4nc5ccccc5[nH]4)cc3)nc3ccccc3c2=O)cc1`: the growth was 73.5% (inactive). In the case of `COc1cc(OC)c(S(=O)(=O)NNC(=O)c2ccncc2)cc1C(=O)/C=C/c1ccc(C)cc1`, the growth was 77.5% (inactive). Consider `COC(=O)C(C)NS(=O)(=O)/N=C1\NC(=O)NC1=C(Cl)Cl` (stereo not drawn), for which the growth is 81.7% (inactive).

As for `COc1ccc(C(=O)/C=C/c2ccc(Oc3nc(NCCO)nc(N4CCOCC4)n3)c(OC)c2)cc1`, the growth is 67.4% (inactive).

For the molecule `NS(=O)(=O)c1cccc(Nc2nc(SCC(=O)c3ccc(Br)cc3)nc3ccccc23)c1`, the growth is 59.6% (inactive). The same measure for `O=C(N/N=C/c1ccc([N+](=O)[O-])o1)c1[nH]c2ccc(Br)cc2c1-c1ccccc1`: 30.9% (inactive). With `O=C(N/N=C/c1cccs1)c1[nH]c2ccc(Br)cc2c1-c1ccccc1`, the growth is 49.4% (inactive).

Consider `COc1cc2cc(Oc3ccc(NC(=O)c4cccc(C(F)(F)F)c4)cc3)c(C)nc2cc1OCCN1CCCCC1`, for which the growth is 69.3% (inactive). For the molecule `Cc1sc2c(c1C)c(=O)nc1c(-c3nc(-c4ccc(F)cc4)no3)n[nH]n12`, the growth was 88.1% (inactive). With `N#Cc1nc(-c2ccccc2)oc1N1CC[C@@H](CO)C1`, the growth is 86.3% (inactive). The result for `Cn1ccnc1C(=O)/C=C/c1ccc(NC(=O)Nc2ccc(F)cc2)cc1` reads 56.6% (inactive); that for `COc1ccc(NC2=C(Cl)C(=O)C(C)=C(C)C2=O)cc1OC`, 90.3% (inactive). Regarding `NS(=O)(=O)c1ccc(Nc2nc(Nc3ccccc3)nc(-n3nc(-c4ccccc4)cc3-c3ccccc3)n2)cc1`, the growth was 29.1% (inactive). Turning to `C#Cc1nc(C2=C(C)C(O)/C(=N/O)C2)cs1` (stereo not drawn), the growth is -91.1% (active). The same measure for `Cc1ccc2c(n1)C(=O)C(Cl)=C(Nc1cccc(C(C)C)c1)C2=O`: 50.3% (inactive). On to `CN1CCc2c(sc3ncnc(N/N=C/c4ccc(Cl)c(Cl)c4)c23)C1`, for which the growth is 29.7% (inactive).

Consider `O=C(CSc1nnc(-c2ccc3nc(-c4ccc(Cl)cc4)[nH]c3c2)o1)Nc1ccc(C(=O)/C=C/c2ccc(Cl)cc2)cc1`, for which the growth was 75.3% (inactive).

For the molecule `O=C(N/N=C/c1ccc(Br)s1)c1[nH]c2ccc(Br)cc2c1-c1ccccc1`, the growth was 48.6% (inactive). As for `C#Cc1nc(C2=C(C)C(O)CC2)cs1` (stereo not drawn), the growth is -66.1% (active). Take `O=C(N/N=C/c1ccc[nH]1)c1[nH]c2ccc(Br)cc2c1-c1ccccc1`: the growth was 12.3% (inactive).

Take `COc1ccc(/C=N/NC(=O)c2[nH]c3ccc(Br)cc3c2-c2ccccc2)s1`: the growth is 45.1% (inactive).

Take `C/C(=N\NC(N)=O)c1c(O)sc(=O)[nH]c1=O`: the growth is 87.1% (inactive).

As to `C#Cc1nc(C2=C(C)C(=O)/C(=N/OC(C)=O)C2)cs1`, the growth is -92.1% (active).

Take `Cn1ccnc1C(=O)/C=C/c1ccc(NC(=O)Nc2ccccc2)cc1`: the growth was 40.7% (inactive).

As for `COc1cc(/C=C/C(=O)c2cc(OC)c(OC)c(OC)c2)ccc1OCc1ccccc1`, the growth was 45.5% (inactive). Turning to `CC(O)C(NC(=O)C1CCCN1C(=O)CNC(=O)C1CC(=O)NCC(=O)NC(Cc2c[nH]c3ccccc23)C(=O)NC(Cc2ccc(O)cc2)C(=O)NCC(=O)NC(CO)C(=O)NC(CCC(N)=O)C(=O)NC(Cc2c[nH]c3ccccc23)C(=O)N1)C(=O)NCC(=O)NC(CCC(N)=O)C(=O)NC(CCCNC(=N)N)C(=O)NC(CC(=O)O)C(=O)O` (stereo not drawn), the growth is 83.3% (inactive). The same measure for `COc1cc(/C=C/C(=O)c2cc(OC)c(OC)c(OC)c2)ccc1OCc1ccc(F)cc1`: 45.4% (inactive). For `O=C(N/N=C/c1ccc([N+](=O)[O-])s1)c1[nH]c2ccc(Br)cc2c1-c1ccccc1`, the growth is 46.6% (inactive).

Take `N#Cc1c(-c2ccc(Cl)cc2)nc2c(-c3ccccc3)c(Nc3ccccc3)nn2c1N`: the growth is 34.8% (inactive). For the molecule `O=C(Oc1ccc2ccc(=O)oc2c1)c1ccc(Cl)cc1`, the growth was 86.7% (inactive). Consider `C#Cc1nc(C2=C(C)C(OC(=O)CCC(=O)O)CC2)cs1` (stereo not drawn), for which the growth was -19.3% (active). On to `C#Cc1nc(C2=C(C)C(=N\O)/C(=N/O)C2)cs1`, for which the growth is -92.4% (active). Consider `O=C(N/N=C/c1ccco1)c1[nH]c2ccc(Br)cc2c1-c1ccccc1`, for which the growth was 38.6% (inactive). For the molecule `COC(=O)C(Cc1ccccc1)NS(=O)(=O)/N=C1\NC(=O)NC1=C(Cl)Cl` (stereo not drawn), the growth is 81.3% (inactive). As to `N#Cc1ccc(/C=N/NC(=O)c2[nH]c3ccc(Br)cc3c2-c2ccccc2)s1`, the growth was 36% (inactive). On to `CCOc1ccc2nc(NC(=O)c3ccc(C(F)(F)F)cc3)sc2c1`, for which the growth is 104% (inactive).

The values are drawn from PubChem BioAssay (NCI).
